HP1b chromo inh – inhibitors of HP1-beta chromodomain binding to methylated histone tails; AlphaScreen HP1-beta / biotin-H3K9me3 peptide binding; AID 540317; P83916; Potency, µM (series often up to 114 µM), most hits filed as inhibitors; 390,000 compounds, 0.56% hits; note: nearly all actives have a fitted effect of over 70% in size
Target sequence (P83916 whole entry, looked up): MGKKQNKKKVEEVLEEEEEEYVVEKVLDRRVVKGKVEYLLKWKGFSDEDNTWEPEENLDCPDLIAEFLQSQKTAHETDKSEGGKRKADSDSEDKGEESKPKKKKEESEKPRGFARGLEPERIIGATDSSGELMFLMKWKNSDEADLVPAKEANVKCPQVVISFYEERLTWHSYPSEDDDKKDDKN
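AlphaScreen: HP1-beta (50 nM) preformed 30 min with biotin-H3(1-18)K9me3 peptide (50 nM) in PBS pH 7.4, 0.01% Tween-20. Compound added for 30 min at RT, then streptavidin donor/nickel chelate acceptor beads (10 ug/mL) for 30 min.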
L3MBTL1 inh – blocks human L3MBTL1; Potency, µM (series often up to 57.1 µM), most hits filed as inhibitors; AlphaScreen L3MBTL1–H3K9me1 peptide binding; 230,000 compounds, 0.66% hits; AID 485360; Q9Y468; note: nearly all actives have a fitted effect of over 60% in size
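AlphaScreen assay: L3MBTL1 (50 nM final) was preincubated 30 min at room temperature with biotinylated H3(1-15)K9me1 peptide (75 nM final), then 30 min with library compounds; streptavidin donor and nickel chelate acceptor beads (10 ug/mL final) added, 30 min dark.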
JMJD2A Tudor – JMJD2A Tudor domain (human) inhibition | AID 504339 | 390,000 compounds, 4.4% hits | O75164 | Potency, µM (highest dose often 114 µM), usual class: inhibitors | AlphaScreen JMJD2A-Tudor / H3K4me3 peptide binding; note: nearly all actives have a fitted effect of over 50% in size
BAZ2B block – BAZ2B (human) inhibition; AID 504333; Potency, µM (doses to about 114 µM), most hits filed as inhibitors; 360,000 compounds, 4.4% hits; AlphaScreen BAZ2B-H3K14Ac peptide displacement; note: nearly all actives have a fitted effect of over 60% in size
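Inhibition is scored as reduced AlphaScreen emission. The BAZ2B/b-H3(5-23)K14Ac complex (50 nM each) in PBS pH 7.4, 0.01% Tween-20 meets compound (up to 110 uM) for 30 min at RT before bead addition.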
G9a inh – inhibitors of human histone lysine methyltransferase G9a. Q96KQ7. G9a H3K9 monomethylation, AlphaScreen, 2 h. Potency, µM (titrated, usually from 102 µM), usual class: inhibitors. 350,000 compounds, 8.8% hits; note: nearly all actives have a fitted effect of over 75% in size
Target sequence (Q96KQ7 913-1193 limits assumed): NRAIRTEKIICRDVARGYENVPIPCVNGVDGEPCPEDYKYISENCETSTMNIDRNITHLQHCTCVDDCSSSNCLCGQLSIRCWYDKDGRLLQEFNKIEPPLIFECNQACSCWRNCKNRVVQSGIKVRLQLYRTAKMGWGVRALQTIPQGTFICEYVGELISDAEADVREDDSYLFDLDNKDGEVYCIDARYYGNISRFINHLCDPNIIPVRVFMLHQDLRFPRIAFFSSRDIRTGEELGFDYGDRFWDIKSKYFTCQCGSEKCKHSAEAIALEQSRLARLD
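Chemiluminescent proximity detection of H3K9 monomethylation, read after 10 min bead incubation in the dark. Reaction: 20 nM G9a, 500 nM biotin-H3K9 peptide, 20 uM SAM cofactor, 2 h, room temperature, following 15 min enzyme-compound preincubation.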
Each line names hits and unclear results; the compound was inactive in the other large screens; ! = not active in a repeat. Hits are enriched below; roughly 11% of the tested compounds scored in any of these assays. Calls come from the whole dose curve; as a rule, active = well fitted inhibition curve with a large enough effect; inconclusive = small, poorly fitted or top-dose-only effect; inactive = no such curve, though single readings can be large or run the other way.

Cc1ccc(Oc2nc3c(c(=O)n(Cc4ccccc4)c(=O)n3C)n2C)cc1C	BAZ2B block inconclusive, G9a inh inconclusive (no result: L3MBTL1 inh)
CCCC(=O)NC(c1ccc(N(C)C)cc1)c1c(O)ccc2ccccc12 (stereo not drawn)	HP1b chromo inh 50.1µM, L3MBTL1 inh inconclusive, JMJD2A Tudor 31.6µM, BAZ2B block 17.8µM, G9a inh 31.6µM
CCc1ccc(CNC(=O)CN2C(=O)CCn3nc(-c4cn(C)c5ccccc45)cc32)cc1	JMJD2A Tudor inconclusive (no result: L3MBTL1 inh)
Cc1cccc(Nc2nc(N3CCCCC3)nc(N3CCCCC3)n2)c1	none
O=C1c2ccccc2C(=O)N1c1cccc2ncccc12	JMJD2A Tudor 89.1µM (no result: HP1b chromo inh, L3MBTL1 inh, BAZ2B block, G9a inh)
COc1ccc(C(c2sc3nc(C)nn3c2O)N2CCC(C(N)=O)CC2)cc1OC (stereo not drawn)	G9a inh 50µM
CCc1cc(C(=O)Nc2sc(C)c(CC)c2C#N)no1	G9a inh 2.5µM (no result: L3MBTL1 inh)
Cc1ccc2[nH]c3c(c2c1)CN(C(=O)CN1CCN(c2ccccc2F)CC1)CC3	G9a inh 32µM (no result: HP1b chromo inh, JMJD2A Tudor)
CCOc1ccccc1C(=O)NCc1ccc2c(c1)CCN2C(C)=O	none (no result: L3MBTL1 inh)
C#CCOCCOCCOCCNc1nc(N2CCN(C(=O)[C@H](C(C)C)n3cc(CCO)nn3)CC2)nc(N2CCN(C(=O)[C@H]([C@@H](C)CC)n3cc(CCCCN)nn3)CC2)n1	G9a inh 50µM
COc1ccccc1N1CCN(CC(=O)Nc2ccc(CN3CCCCC3)cc2)CC1	HP1b chromo inh inconclusive, JMJD2A Tudor 3.98µM, BAZ2B block 50.1µM, G9a inh 10µM
O=C(COC(=O)c1ccc(Cl)cc1O)NC(=O)C1CCCCC1	G9a inh 50µM
COc1ccc(NC(=O)C/C(C)=N/NC(=O)c2cnccn2)c(OC)c1	none (no result: L3MBTL1 inh)
CCCN(C(=O)c1c(C)oc2ncn(CC(C)C)c(=O)c12)c1ccccc1C	none (no result: L3MBTL1 inh)
COc1ccc(OCc2cc(C3Nc4ccccc4C(=O)N3Cc3ccccc3)ccc2OC)cc1 (stereo not drawn)	none (no result: HP1b chromo inh, L3MBTL1 inh, BAZ2B block, G9a inh)
COc1ccc(N2CCN(C3CCCN(S(=O)(=O)c4ccccc4)C3)CC2)cc1 (stereo not drawn)	HP1b chromo inh inconclusive, JMJD2A Tudor inconclusive, BAZ2B block 71µM (no result: L3MBTL1 inh, G9a inh)
O=[N+]([O-])c1ccccc1CNC1CCCCCC1	HP1b chromo inh inconclusive, JMJD2A Tudor 50µM, BAZ2B block inconclusive, G9a inh 22µM
O=C(O)/C=C/C(=O)Nc1ccc(-c2ccccc2)cc1	G9a inh inconclusive
CC1CCC(C(C)C)C2=C1C(C#N)(C#N)C(C#N)(C#N)C(c1ccccc1)N2 (stereo not drawn)	HP1b chromo inh inconclusive, JMJD2A Tudor inconclusive, BAZ2B block inconclusive, G9a inh 7.1µM
Cc1ccc2c(c1)-c1onc(C(=O)N(C)c3ccc(F)cc3)c1CO2	none (no result: L3MBTL1 inh)
CN1CCc2c(sc(/N=C/c3c[nH]c4ccccc34)c2C#N)C1	JMJD2A Tudor inconclusive, BAZ2B block inconclusive (no result: G9a inh)
Cc1ccc(C(=O)c2c3ccc([N+](=O)[O-])cc3[n+]([O-])n2CCCN)cc1	JMJD2A Tudor inconclusive, BAZ2B block inconclusive
CCCc1cc(=O)[nH]c(SCC(=O)CSc2nc(CCC)cc(=O)[nH]2)n1	G9a inh 56.2µM
CC(C)C[C@H](NC(=O)N1CCn2c1nc1ccccc12)C(=O)N[C@H](Cc1ccccc1)C(=O)O	none
COc1ccc(NC2CCCN(C(=O)c3csc(C(C)C)n3)C2)cc1 (stereo not drawn)	none (no result: L3MBTL1 inh)
C/C(CCC(=O)OC[C@H]1O[C@H](C#Cc2ccccc2)C=C[C@@H]1Oc1ccc(C)cc1)=N\O[C@@H](C)CN1CCCCc2nc(C)c(C)cc21	G9a inh 35µM (no result: HP1b chromo inh, JMJD2A Tudor)
C#CCOCCOCCOCCNc1nc(N2CCN(C(=O)[C@H](CCC(=O)O)n3cc(C(N)CC(C)C)nn3)CC2)nc(N2CCN(C(=O)[C@H](CCC(=O)O)n3cc(C(N)[C@H](C)CC)nn3)CC2)n1 (stereo partly drawn)	JMJD2A Tudor 79µM, BAZ2B block 50µM
COc1ccc(CNC(=O)c2cc3c(-c4ccccc4F)nn(C)c3s2)cc1	none (no result: L3MBTL1 inh, BAZ2B block)
N#Cc1c2n(c(=S)n(-c3ccccn3)c1=O)CCCCC2	G9a inh 22.4µM
COc1ccc(C2C(C(=O)c3ccc(C)o3)=C(O)C(=O)N2Cc2cccnc2)cc1 (stereo not drawn)	JMJD2A Tudor 35µM, G9a inh 50µM (no result: L3MBTL1 inh)
CCOc1cc(/C=C2\SC(=S)N(C(C(=O)O)c3ccccc3)C2=O)ccc1O (stereo not drawn)	HP1b chromo inh inconclusive, G9a inh 45µM
CCOC(=O)C1=C(CSc2nc(C)cc(C)c2C#N)OC(N)=C(C#N)C1c1ccccc1 (stereo not drawn)	JMJD2A Tudor inconclusive (no result: G9a inh)
CN(C)Cc1nc2c([nH]1)c(=O)n(C)c(=O)n2C	JMJD2A Tudor 3.5µM, G9a inh inconclusive
FC(F)C(F)(F)Oc1cccc(-c2n[nH]c(=S)n2Cc2ccccc2)c1	none
Cc1cc(OCCOCCNC(C)C)cc(C)c1Cl	JMJD2A Tudor 3.16µM, BAZ2B block 79.4µM, G9a inh inconclusive (no result: L3MBTL1 inh)
CCOC(=O)c1c(-c2ccccc2)oc2ccc(OCC(O)CN(C)C)cc12 (stereo not drawn)	none (no result: L3MBTL1 inh)
Cc1cc(-c2n[nH]c(=S)o2)c(C)n1-c1ccccc1	JMJD2A Tudor inconclusive, BAZ2B block inconclusive, G9a inh 4µM
CCc1nnc(NC(=O)c2nc(S(C)(=O)=O)ncc2Cl)s1	JMJD2A Tudor 10µM, G9a inh 7.1µM (no result: L3MBTL1 inh)
COC(=O)CC(N)c1ccc(Br)cc1 (stereo not drawn)	none
COc1ccc(-c2nc(CCNC(=O)c3ccccc3)cs2)cc1OC	none (no result: L3MBTL1 inh)
Cc1ccc(Nc2c(-c3ccc(Br)o3)nc3ccccn23)cc1	BAZ2B block inconclusive (no result: L3MBTL1 inh)
COc1ccccc1NC(c1ccc(Cl)cc1)c1nnc(-c2cccc(F)c2)o1 (stereo not drawn)	none (no result: L3MBTL1 inh)
COc1ccc(NC(=O)CSc2c(C(C)C)cnc3c2c(=O)n(C)c(=O)n3C)c(OC)c1	none (no result: L3MBTL1 inh)
O=C(c1ccc(Cn2cc(Cl)c([N+](=O)[O-])n2)cc1)N1CCN(Cc2ccccc2)CC1	G9a inh 50µM
COCCNC(=S)N(CCc1c(C)[nH]c2ccccc12)Cc1ccco1	BAZ2B block inconclusive, G9a inh 50.1µM
NC(=O)c1cc([N+](=O)[O-])c(Cl)cc1NCc1ccccn1	JMJD2A Tudor 56µM, BAZ2B block 79µM
O=S1(=O)N=C2CCCCCN2C(c2ccc(F)cc2)N1 (stereo not drawn)	none
CCCn1c(N)c(N(CCOC)C(=O)Cc2ccc(S(=O)(=O)N3CCOCC3)s2)c(=O)[nH]c1=O	G9a inh 50µM
O=C(O)CC(NC(=O)C12CC3CC(CC(C3)C1)C2)c1ccc2c(c1)OCO2 (stereo not drawn)	G9a inh inconclusive (no result: L3MBTL1 inh)
NC(=S)NN=C1c2ccccc2-c2ccccc21	HP1b chromo inh inconclusive, JMJD2A Tudor 50µM, BAZ2B block inconclusive (no result: L3MBTL1 inh)
CC(=O)Nc1ccc(S(=O)(=O)N(C)CC(=O)OCC(=O)N2CCc3ccccc32)cc1	G9a inh 50.1µM (no result: L3MBTL1 inh)
Cc1ccccc1Cn1c(=O)n(-c2ccc(Cl)cc2)c(=O)c2c3c(sc21)CCCC3	none (no result: L3MBTL1 inh)
CC(=O)Nc1ccc(SC(C)C(=O)NC(N)=O)cc1 (stereo not drawn)	G9a inh 40µM (no result: L3MBTL1 inh)
CCC(C)(C)n1nnnc1C(c1ccc(O)c(OC)c1)N1CCN(c2nc3ccccc3s2)CC1 (stereo not drawn)	G9a inh 2.51µM

Bioassay records deposited in PubChem BioAssay by National Center for Advancing Translational Sciences (NCATS).
